Experimental findings from the supplement of paper PMC6555819 are described below.

The test system of the assay is THRa:RXRa (NR concentration 90 nM, RXRa partner concentration 90 nM). In words: PBM binding z-score (relative to random genomic background probes); higher = stronger binding; sequences stand for … in GC…GCGATTGACAGCGTAGAATGAAGG
The method, boiled down:
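Custom Agilent 4×180K protein-binding microarrays carried double-stranded probes, each with a 34-nt variable region. These regions held direct-repeat seeds, single-nucleotide variants, half-site ablations and random human genomic background sequences. Ligand-free nuclear receptor dimers were incubated on the arrays for 1 h, antibodies against each partner (one per run) detected binding, and scanned fluorescence was regression-normalized. Binding z-scores take the random background probes as reference.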
CCTCCTGGGCCACGAAAGGTCATTGATTCAGTGA showed a PBM binding z-score of 3.84.
The value for CCTTACGGGTCACAAGGTTATAGCACGACGAGCG was 3.26; that for GCTGCTAAGTCAACTGATGGTCAGCTAAAGCTCG was -0.519.
With CCGACTGGGGCAAAGGGTACCATACTCAGTACGA the figure was 0.31; with CCTAGTTGGTCTAGGTCACACACGCTATAGGTAC, 2.99.
With ATCTCTAGTTAACAAGTTCAGTGAAAGAGAGGAC the figure was 1.12.
In turn, ATTCAAAGTTCACTAGGTAACGTAAGATTCAGCT returned a PBM binding z-score of 2.03.
With ACAGACAGATGATGAAGGTAACTCAGGCTATCAT the figure was 0.742; with TCTTGTTGATCAACAGGAGGTTAAGAAAGATCGA, 0.723.
The value for ACTAGTTGGTCAGCTGAGGTCAGACACAATTCGG was 4.56.
The value for ACTATTAGTTAAGACGAGGGCAACCGATAGGTTG was 1.85.
In the case of TCTGCTAGGTCAAGGATGGTCAGCTAATCTGCTA, the PBM binding z-score was found to be 2.88.
With TAGCTTAGGTCATGGGCCAGTATACCACGCGAAC the figure was 3.68.
The value for CCTTACGGGCCACTCCAGGTTATAGCATCGGAGT was 2.62; that for TCATATAGGTAAACAGGTCAAAGTCCGTAAGTTA was 2.27; that for AGTCAAACTTCATCTAGGTAACGTAAGATATGCT was 0.484.
On to ATCTCTAGGCAAAGTTCAGTGAAAGATCGATAGA, for which the PBM binding z-score was 0.452.
The value for ATGTCTAGGTAAAAGTTCAGTGAATCCCGAGGAT was 1.11; that for TCTATTAGTTAAAGGGCAACCGACGAGTCCGTTT was 0.666.
With CCTACTGGTCCACGAAAGGTCATTGATTCAGTGA the figure was 3.52; with ACTCGGAGGACAAAGGTCAGAGTTACGCCAGTGA, 3.59.
The value for CCGAGTAGGTTATGTGGCATTCAGGCAACGGTGA was 0.162.
